Test results reported in the supplement of paper PMC10849652.
About 7,900 targets were measured; listed, in parts, are those with a hit and a random draw of the rest. About 0.6% of all pairs of compound and target were hits.

Experiments:
Experiment in all cases: log2 fold change, soluble protein after heating vs DMSO (PISA); higher = thermal stabilisation; K562 cells, 10 uM, 30 min; active = over 0.2 and 3.5 SD of the protein, either way, in both replicates (recomputed)
[1] = compound: C#Cc1cccc(Nc2ncnc3cc(OCCOC)c(OCCOC)cc23)c1 [erlotinib]
Outline: (§1)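 For each measurement, 10 μM compound was applied for 30 min to K562 cells at 2×10^6 cells/mL. Aliquots were heated for 3 min across 48°C-58°C, pooled, and extracted in PBS with 0.5% NP-40 at 4°C; the supernatant after 21,000xg for 90 min was soluble protein. This was quantified by TMTpro 16plex LC-MS/MS with channel sums equalised, and thermal stability was reported relative to control samples from duplicates, on a log2 fold-change scale.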

[2] = compound: C/C(=N\NC(=O)C1=CC(=CC=C1)S(=O)(=O)N2CCOCC2)/C3=C(C=CC(=C3)Cl)O
Outline: as §1

[3] = compound: C1=CC(=C(C=C1Cl)C2=NC3=NC=CN=C3C(=N2)NC4=CC=NC=C4)F
Outline: as §1

[4] = compound: C1=CC(=CC=C1C2=NC3=C(N2)C=C(C=C3)C(=O)N)OC4=CC=C(C=C4)Cl
Outline: as §1

[5] = compound: C1=CC2=C(C=CC(=C2)/C=C\3/C(=O)NC(=NCC4=CC=CS4)S3)N=C1
Outline: as §1

[6] = compound: C1=CC2=NC=CN=C2C=C1/C=C/3\C(=O)NC(=O)S3
Outline: as §1

[7] = compound: C1=CC=C(C=C1)C2=NC(=C(N2)C3=CC=NC=C3)C4=CC(=C(C=C4)Cl)O
Outline: as §1

[8] = compound: C1=CC=C2C(=C1)C3=NNC4=CC=CC(=C43)C2=O
Outline: as §1

[9] = compound: C1CCN(C1)C(=O)NC2=CC=CC(=C2)NC3=NC=C(C(=N3)NCCC4=CN=CN4)Br
Outline: as §1

[10] = compound: C1CN(CCC1(CC2=CC=C(C=C2)Cl)N)C3=NC=NC4=C3C=CN4
Outline: as §1

Measured: log2 fold change

PSMD12 (UniProt O00232)
inactive: [1] -0.064 | [2] 0 | [3] -0.017 | [4] -0.003 | [5] -0.023 | [6] -0.016 | [7] 0.009 | [8] 0.066 | [9] -0.042 | [10] -0.049

PRKCG (UniProt P05129)
inactive: [1] -0.04 | [2] 0.058 | [3] 0.052 | [4] 0.04 | [5] 0.144 | [6] -0.033 | [7] 0.074 | [8] 0.023 | [9] -0.052 | [10] -0.138

PITRM1 isoform 2 (UniProt Q5JRX3)
Chain of UniProt Q5JRX3 (Q5JRX3 whole entry, looked up): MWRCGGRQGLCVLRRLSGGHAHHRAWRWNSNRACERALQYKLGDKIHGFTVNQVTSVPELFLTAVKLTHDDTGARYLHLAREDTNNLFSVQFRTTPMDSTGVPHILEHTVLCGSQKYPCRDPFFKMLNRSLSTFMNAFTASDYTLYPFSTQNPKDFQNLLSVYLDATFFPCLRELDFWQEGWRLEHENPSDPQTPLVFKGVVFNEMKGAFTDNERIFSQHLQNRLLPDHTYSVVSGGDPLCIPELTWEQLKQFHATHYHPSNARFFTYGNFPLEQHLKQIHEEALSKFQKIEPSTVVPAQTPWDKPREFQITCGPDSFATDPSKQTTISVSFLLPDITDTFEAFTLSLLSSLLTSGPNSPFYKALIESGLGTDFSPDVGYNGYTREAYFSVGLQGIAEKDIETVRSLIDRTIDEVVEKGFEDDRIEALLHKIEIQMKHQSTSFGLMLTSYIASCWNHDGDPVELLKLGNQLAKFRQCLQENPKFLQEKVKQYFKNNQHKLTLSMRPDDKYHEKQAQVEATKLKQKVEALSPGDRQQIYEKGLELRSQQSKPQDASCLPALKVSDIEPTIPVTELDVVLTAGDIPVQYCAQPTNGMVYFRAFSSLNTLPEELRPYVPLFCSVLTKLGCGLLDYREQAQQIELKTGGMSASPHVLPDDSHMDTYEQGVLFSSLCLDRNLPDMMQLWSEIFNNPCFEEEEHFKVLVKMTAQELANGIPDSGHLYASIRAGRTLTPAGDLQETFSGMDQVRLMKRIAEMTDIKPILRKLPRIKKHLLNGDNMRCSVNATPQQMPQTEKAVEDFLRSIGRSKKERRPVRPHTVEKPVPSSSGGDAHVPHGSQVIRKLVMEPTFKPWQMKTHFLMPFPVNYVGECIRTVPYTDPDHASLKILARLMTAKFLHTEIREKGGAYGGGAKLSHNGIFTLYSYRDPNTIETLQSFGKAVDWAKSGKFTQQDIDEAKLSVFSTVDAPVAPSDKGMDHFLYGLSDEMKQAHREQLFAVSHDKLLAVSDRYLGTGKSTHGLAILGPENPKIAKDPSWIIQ
inactive: [1] -0.004 | [2] -0.008 | [3] 0.012 | [4] 0.005 | [5] 0.118 | [6] 0.007 | [7] 0.041 | [8] 0.03 | [9] 0.023 | [10] 0.153

PLIN2 (UniProt Q99541)
Chain of UniProt Q99541 (Q99541 whole entry, looked up): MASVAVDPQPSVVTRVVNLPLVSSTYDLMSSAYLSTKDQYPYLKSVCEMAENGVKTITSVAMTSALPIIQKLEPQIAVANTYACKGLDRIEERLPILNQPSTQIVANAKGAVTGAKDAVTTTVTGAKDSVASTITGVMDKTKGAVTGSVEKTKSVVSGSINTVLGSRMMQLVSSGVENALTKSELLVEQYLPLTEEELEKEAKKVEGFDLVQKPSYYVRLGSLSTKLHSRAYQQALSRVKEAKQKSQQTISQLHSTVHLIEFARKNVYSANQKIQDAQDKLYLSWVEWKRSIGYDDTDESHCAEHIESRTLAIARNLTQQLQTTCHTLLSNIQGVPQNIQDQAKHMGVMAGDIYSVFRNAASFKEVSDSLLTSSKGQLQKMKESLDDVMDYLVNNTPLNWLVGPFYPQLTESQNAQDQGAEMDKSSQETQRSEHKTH
inactive: [1] 0.033 | [2] 0.028 | [3] 0.043 | [4] -0.038 | [5] 0.023 | [6] 0.101 | [7] 0 | [8] -0.089 | [9] 0.028 | [10] -0.068

PTPN23 (UniProt Q9H3S7)
inactive: [1] 0.092 | [2] 0.158 | [3] -0.007 | [4] -0.048 | [5] 0.041 | [6] 0.018 | [7] 0 | [8] 0.006 | [9] -0.048 | [10] -0.029

PRKCE (UniProt Q02156)
inactive: [1] -0.076 | [2] 0.107 | [3] 0.111 | [4] 0.057 | [5] 0.06 | [6] 0.057 | [8] 0.004 | [9] -0.019 | [10] -0.095

PXK (UniProt Q7Z7A4)
Chain of UniProt Q7Z7A4 (Q7Z7A4 whole entry, looked up): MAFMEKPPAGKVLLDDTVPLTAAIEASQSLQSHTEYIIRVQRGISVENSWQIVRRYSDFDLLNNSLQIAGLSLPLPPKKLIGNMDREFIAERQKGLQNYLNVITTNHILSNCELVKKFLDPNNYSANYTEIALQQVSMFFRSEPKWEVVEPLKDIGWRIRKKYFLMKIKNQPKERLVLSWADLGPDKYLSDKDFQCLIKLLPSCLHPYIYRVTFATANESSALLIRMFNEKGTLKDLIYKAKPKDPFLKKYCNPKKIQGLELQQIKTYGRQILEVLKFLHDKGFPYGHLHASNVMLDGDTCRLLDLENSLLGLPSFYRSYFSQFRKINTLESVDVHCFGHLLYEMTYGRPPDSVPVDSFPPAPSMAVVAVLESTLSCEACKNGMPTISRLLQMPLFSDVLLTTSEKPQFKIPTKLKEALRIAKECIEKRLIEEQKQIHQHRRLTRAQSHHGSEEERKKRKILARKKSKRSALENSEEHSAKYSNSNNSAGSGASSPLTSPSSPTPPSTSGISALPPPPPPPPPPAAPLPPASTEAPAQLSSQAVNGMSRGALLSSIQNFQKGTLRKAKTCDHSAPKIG
active: [7] 0.251
inactive: [1] 0.062 | [2] 0.019 | [3] -0.006 | [4] 0.022 | [5] 0.074 | [6] 0.018 | [8] 0.019 | [9] 0.014 | [10] 0.004

PARP16 isoform 3 (UniProt Q8N5Y8)
inactive: [1] 0.025 | [2] 0.049 | [3] -0.055 | [4] -0.018 | [5] -0.029 | [6] 0.102 | [8] -0.013 | [9] -0.026 | [10] 0.067

PIKFYVE (UniProt Q9Y2I7)
inactive: [1] -0.174 | [2] 0.111 | [3] 0.082 | [4] 0.082 | [5] -0.007 | [6] 0.075 | [7] 0.04 | [8] -0.014 | [9] 0.037 | [10] -0.108

PCBP2 isoform 3 (UniProt Q15366)
inactive: [1] -0.01 | [2] 0.087 | [3] 0.038 | [4] -0.039 | [5] 0.019 | [6] 0.025 | [7] 0.063 | [8] 0.017 | [9] -0.039 | [10] 0.01

PTTG1IP (UniProt P53801)
Chain of UniProt P53801 (P53801 whole entry, looked up): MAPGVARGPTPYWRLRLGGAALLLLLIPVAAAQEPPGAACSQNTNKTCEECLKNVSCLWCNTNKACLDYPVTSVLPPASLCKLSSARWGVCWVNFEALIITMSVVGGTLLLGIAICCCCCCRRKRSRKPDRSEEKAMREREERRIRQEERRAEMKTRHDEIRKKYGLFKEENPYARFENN
inactive: [1] -0.011 | [2] -0.06 | [3] -0.039 | [4] -0.001 | [5] 0.026 | [6] 0.033 | [8] -0.082 | [9] 0.037 | [10] 0.01

PFDN1 (UniProt O60925)
inactive: [1] -0.018 | [2] 0.012 | [3] 0.263 | [4] 0.07 | [5] 0.056 | [6] 0.063 | [7] 0.137 | [8] 0.047 | [9] -0.091 | [10] -0.057

PPP4R3B (UniProt Q5MIZ7)
Chain of UniProt Q5MIZ7 (Q5MIZ7 whole entry, looked up): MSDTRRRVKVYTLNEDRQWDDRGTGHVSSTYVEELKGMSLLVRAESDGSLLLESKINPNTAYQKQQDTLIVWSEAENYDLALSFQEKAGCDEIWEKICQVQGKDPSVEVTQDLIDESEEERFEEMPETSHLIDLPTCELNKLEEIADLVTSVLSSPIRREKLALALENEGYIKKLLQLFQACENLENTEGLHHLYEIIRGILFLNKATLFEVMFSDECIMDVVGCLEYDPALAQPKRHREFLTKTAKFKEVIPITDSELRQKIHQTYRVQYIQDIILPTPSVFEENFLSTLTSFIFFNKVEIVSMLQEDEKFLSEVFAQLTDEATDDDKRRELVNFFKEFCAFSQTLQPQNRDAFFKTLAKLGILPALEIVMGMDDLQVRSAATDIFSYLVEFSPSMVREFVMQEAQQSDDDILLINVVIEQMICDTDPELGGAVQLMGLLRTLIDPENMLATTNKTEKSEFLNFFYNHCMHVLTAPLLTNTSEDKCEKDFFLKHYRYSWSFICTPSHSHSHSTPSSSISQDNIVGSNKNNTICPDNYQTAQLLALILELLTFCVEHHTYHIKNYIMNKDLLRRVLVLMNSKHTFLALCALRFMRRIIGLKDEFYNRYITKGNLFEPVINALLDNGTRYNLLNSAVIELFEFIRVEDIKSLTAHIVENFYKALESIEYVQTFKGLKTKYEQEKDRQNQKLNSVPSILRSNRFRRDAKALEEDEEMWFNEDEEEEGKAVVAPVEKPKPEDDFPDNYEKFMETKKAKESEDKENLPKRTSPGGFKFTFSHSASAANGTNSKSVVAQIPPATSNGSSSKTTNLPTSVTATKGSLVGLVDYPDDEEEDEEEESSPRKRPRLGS
inactive: [1] 0.022 | [2] 0.023 | [3] 0.013 | [4] -0.023 | [5] 0.083 | [6] 0.028 | [7] -0.023 | [8] -0.019 | [9] -0.003 | [10] -0.027

PPIL2 (UniProt Q13356)
inactive: [1] 0.061 | [2] 0.072 | [3] 0.064 | [4] -0.033 | [5] 0.047 | [6] 0.004 | [7] 0.026 | [8] 0.067 | [9] -0.052 | [10] -0.079

PDE6D (UniProt O43924)
Chain of UniProt O43924 (O43924 whole entry, looked up): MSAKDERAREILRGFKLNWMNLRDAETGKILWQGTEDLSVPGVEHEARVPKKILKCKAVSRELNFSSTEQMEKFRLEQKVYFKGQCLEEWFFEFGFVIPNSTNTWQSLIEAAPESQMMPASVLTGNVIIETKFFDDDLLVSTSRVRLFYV
inactive: [1] -0.094 | [2] 0.055 | [3] -0.082 | [4] -0.102 | [5] 0.078 | [6] 0.004 | [8] 0.115 | [9] 0.417 | [10] 0.028

POLR2C (UniProt P19387)
inactive: [1] 0.05 | [2] 0.037 | [3] -0.006 | [4] -0.051 | [5] -0.038 | [6] -0.053 | [7] 0.172 | [8] 0.001 | [9] 0.117 | [10] 0

PSMC6 (UniProt P62333)
inactive: [1] -0.06 | [2] -0.074 | [3] -0.006 | [4] 0.011 | [5] -0.031 | [6] -0.037 | [7] 0.015 | [8] 0.014 | [9] 0.034 | [10] -0.008

PURA (UniProt Q00577)
inactive: [1] -0.244 | [2] -0.208 | [3] -0.319 | [4] 0.101 | [5] -0.156 | [6] 0.013 | [7] -0.137 | [8] -0.051 | [9] 0.179 | [10] -0.102

QKI (UniProt Q96PU8)
Chain of UniProt Q96PU8 (Q96PU8 whole entry, looked up): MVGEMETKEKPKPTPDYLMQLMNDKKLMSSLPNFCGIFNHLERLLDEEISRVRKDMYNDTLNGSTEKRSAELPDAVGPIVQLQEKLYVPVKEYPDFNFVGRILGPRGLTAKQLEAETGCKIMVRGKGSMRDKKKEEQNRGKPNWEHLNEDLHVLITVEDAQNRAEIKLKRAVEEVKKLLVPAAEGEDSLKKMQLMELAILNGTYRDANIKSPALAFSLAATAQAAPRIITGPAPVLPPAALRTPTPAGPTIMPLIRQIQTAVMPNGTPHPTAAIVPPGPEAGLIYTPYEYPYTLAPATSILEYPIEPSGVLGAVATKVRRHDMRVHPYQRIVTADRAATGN
inactive: [1] -0.011 | [2] 0.051 | [3] -0.008 | [4] 0.003 | [5] 0.028 | [6] 0.007 | [7] -0.002 | [8] -0.032 | [9] -0.025 | [10] -0.007

POLR2E (UniProt P19388)
inactive: [1] 0.022 | [2] 0.021 | [3] 0.038 | [4] 0.057 | [5] -0.054 | [6] 0.007 | [7] 0.013 | [8] -0.02 | [9] -0.01 | [10] 0.011

PARP1 (UniProt P09874)
inactive: [1] 0.076 | [2] 0.135 | [3] 0.042 | [4] -0.005 | [5] 0.098 | [6] -0.042 | [7] 0.137 | [8] 0.35 | [9] -0.078 | [10] -0.042

PDCD2L (UniProt Q9BRP1)
inactive: [1] -0.051 | [2] 0.226 | [3] 0.128 | [4] 0.03 | [5] 0.006 | [6] -0.03 | [7] -0.078 | [8] -0.001 | [9] -0.071 | [10] -0.036

PSMB9 (UniProt P28065)
Chain of UniProt P28065 (P28065 whole entry, looked up): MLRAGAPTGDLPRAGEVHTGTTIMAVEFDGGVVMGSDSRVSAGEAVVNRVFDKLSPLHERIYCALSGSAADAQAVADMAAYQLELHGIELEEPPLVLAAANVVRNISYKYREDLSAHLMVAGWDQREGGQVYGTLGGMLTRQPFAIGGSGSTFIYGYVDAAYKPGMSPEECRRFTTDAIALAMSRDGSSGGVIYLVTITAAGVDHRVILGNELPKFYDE
active: [2] -0.633
inactive: [1] -0.158 | [3] -0.116 | [4] 0.113 | [5] 0.174 | [6] -0.142 | [8] -0.006

PMVK (UniProt Q15126)
inactive: [1] 0.001 | [2] -0.518 | [3] 0.006 | [4] 0.042 | [5] 0.052 | [6] -0.045 | [8] -0.115 | [9] -0.006 | [10] 0.15

PPP2R5A (UniProt Q15172)
Chain of UniProt Q15172 (Q15172 whole entry, looked up): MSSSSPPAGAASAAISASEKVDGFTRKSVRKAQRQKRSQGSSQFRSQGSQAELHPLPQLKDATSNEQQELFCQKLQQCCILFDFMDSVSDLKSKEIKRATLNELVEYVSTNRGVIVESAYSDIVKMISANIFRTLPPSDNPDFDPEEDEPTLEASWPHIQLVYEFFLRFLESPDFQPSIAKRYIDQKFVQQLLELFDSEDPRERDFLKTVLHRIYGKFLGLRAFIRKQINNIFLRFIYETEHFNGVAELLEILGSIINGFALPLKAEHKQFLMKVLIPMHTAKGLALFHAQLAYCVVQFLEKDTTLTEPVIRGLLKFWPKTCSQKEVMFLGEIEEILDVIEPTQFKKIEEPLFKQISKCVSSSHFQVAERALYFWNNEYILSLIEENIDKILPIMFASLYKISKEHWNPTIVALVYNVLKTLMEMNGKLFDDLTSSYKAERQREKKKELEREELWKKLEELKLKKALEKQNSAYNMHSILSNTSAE
inactive: [1] 0.011 | [2] 0.098 | [3] 0.009 | [4] -0.022 | [5] 0.018 | [6] 0.055 | [7] 0.078 | [8] 0.017 | [9] 0 | [10] -0.015
